The list is not random: actives were taken first. Their share in the collection is about 27%.
CYP2C9 inh: blockers of cytochrome P450 2C9 activity – biochemical, luminescence, ADME assay, primary screen. P11712. CYP2C9 Supersomes, luciferin-H conversion. inhibition, % at 5 µM. 96,000 tested, 20% active;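 active = blocking of liver enzyme CYP2C9 beyond about 50% at 5 µM, limit read from the data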
CYP2C9 act: human CYP2C9 activators, primary screen, biochemical, luminescence; Cytochrome P450 2C9 (Homo sapiens), P11712; recombinant CYP2C9, luciferin-H conversion; stronger effect = higher value; factor 1 = untreated enzyme, 0 = blocked; 96,000 tested, 1.4% active; activation factor at 5 µM;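 active = activation factor of 2 or more for CYP2C9 at a 5 µM dose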
sEH inhibitor: soluble epoxide hydrolase inhibitors, primary screen, biochemical, human sEH | recombinant human sEH enzymatic activity assay | AID 707, 2007 | Bifunctional epoxide hydrolase 2 (Homo sapiens), P34913 | inhibition, % at 2 µM | 91,000 tested, 0.34% active; in the data active = inhibition above about 80%
Target sequence (P34913 whole entry, looked up): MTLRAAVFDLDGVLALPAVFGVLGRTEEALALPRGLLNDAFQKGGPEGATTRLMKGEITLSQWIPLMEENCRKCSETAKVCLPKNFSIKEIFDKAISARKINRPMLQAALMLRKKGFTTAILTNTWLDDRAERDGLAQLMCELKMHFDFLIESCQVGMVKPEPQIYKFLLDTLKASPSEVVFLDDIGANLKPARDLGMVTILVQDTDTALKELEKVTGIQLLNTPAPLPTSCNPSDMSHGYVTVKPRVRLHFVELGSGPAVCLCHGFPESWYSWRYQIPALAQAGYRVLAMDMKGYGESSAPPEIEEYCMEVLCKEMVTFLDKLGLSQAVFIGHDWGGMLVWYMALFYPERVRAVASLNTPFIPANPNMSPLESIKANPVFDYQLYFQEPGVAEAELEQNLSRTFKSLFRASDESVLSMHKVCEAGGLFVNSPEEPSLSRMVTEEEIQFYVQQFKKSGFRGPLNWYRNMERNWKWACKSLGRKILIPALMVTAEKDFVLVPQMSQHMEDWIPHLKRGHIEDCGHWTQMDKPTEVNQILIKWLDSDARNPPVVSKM
sEH act: soluble epoxide hydrolase activators, primary screen, biochemical, human sEH; 91,000 tested, 0.04% active; Bifunctional epoxide hydrolase 2 (Homo sapiens), P34913; purified human sEH enzymatic activity, activator screen; activation, % at 2 µM; in the data active = activation above about 37%
CYP2C19 inh: blockers of cytochrome P450 2C19 activity – biochemical, luminescence, ADME assay, primary screen; P33261; CYP2C19 Supersomes, luciferin-H EGE luminescence, 30 min; inhibition, % at 5 µM; 96,000 tested, 21% active; AID 778, 2007;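 active = CYP2C19 inhibition above a set limit at 5 µM in the primary screen, cut at about 50% in these data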
CYP2C19 act: human CYP2C19 activators, primary screen, biochemical, luminescence; recombinant CYP2C19, luciferin-H EGE luminescence; stronger effect = higher value; 0 = fully inhibited enzyme, 1 = untreated enzyme; 96,000 tested, under 10 active; activation factor at 5 µM;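 active = activation factor of at least 2 at 5 µM in the primary screen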
Numbers stand for hits; i = inactive; nt = not tested or not shown.

SMILES | CYP2C9 inh | CYP2C9 act | sEH inhibitor | sEH act | CYP2C19 inh | CYP2C19 act
COC(=O)c1ccc(S(=O)(=O)N2CCCC2)o1 | i | i | i | i | i | i
CCOC(=O)c1c(N)sc2c1CCC(CC)C2 (stereo unspecified) | i | i | i | i | i | i
Cc1cc(C)c2c(=O)[nH]c(SCC(=O)Nc3ccc(N(C)C)cc3)nc2n1 | 58.3 | i | i | i | i | i
COc1ccc(CNC(=O)c2cc(C3CC3)on2)cc1 | i | i | i | i | 81.4 | i
COC(=O)c1cccc(-n2nnnc2SCC(=O)Nc2cc(C)on2)c1 | 51.5 | i | i | i | 51.4 | i
CCC(=O)Nc1ccc2c(c1)C(=O)N(C)C2=O | i | i | i | i | i | i
CCOC(=O)c1ccccc1OCc1cc(/C=N/n2cncn2)ccc1OC | nt | nt | i | i | nt | nt
CCOC(=O)Cc1csc(NC(=O)CSc2nnc(-c3ccc(OC)cc3)n2C)n1 | 59.0 | i | i | i | i | i
O=C(NC1=NCCS1)NC12CC3CC(CC(C3)C1)C2 | i | i | i | i | i | i
CC(C)n1c(NCc2cc(Cl)ccc2O)nc2ccccc21 | i | i | i | i | i | i
N#Cc1nc(-c2cccs2)oc1NCc1ccc(Cl)cc1 | i | i | nt | nt | i | i
Cc1ccc(S(=O)(=O)N2CCC(C(=O)OC(C)C(=O)NCc3ccc4c(c3)OCO4)CC2)cc1 (stereo unspecified) | i | i | i | i | 73 | i
Cc1cc(NC(=O)COC(=O)c2cc3c(s2)CCC(C)C3)no1 (stereo unspecified) | i | i | i | i | i | i
Cc1cc(C)cc(OCC(=O)Nc2ccc(F)cc2)c1 | i | i | i | i | 59 | i
COc1ccc(C(=O)Nc2cc(OC)ccc2OC)cc1 | i | i | i | i | 71 | i
COc1ccccc1-n1c(=O)oc2ccc(Cl)cc2c1=O | i | i | i | i | i | i
COC(=O)c1cccc(NC(=O)CCCOc2cccc(C)c2)c1 | 58 | i | i | i | 76 | i
COc1cc(OC)cc(-c2nnc(SCC(=O)N(C(C)C)C(C)C)o2)c1 | i | 2.3 | nt | nt | 72 | i
O=C(c1cnccn1)N1CCN(c2ccccc2)CC1 | i | i | i | i | 53 | i
Cc1nc(C)c(-c2csc(Nc3cccnc3)n2)s1 | i | i | i | i | i | i
COc1cccc(C(=O)Nc2nc3c(c(=O)[nH]2)CCCC3)c1 | i | i | i | i | i | i
CCOc1ccc(C(=O)OCc2nnc(-c3cccs3)o2)cc1OC | 80 | i | i | i | 68 | i
Cc1nc2ccccc2nc1N1CCC(C)CC1 | i | i | i | i | i | i
COCCCNC(=O)CS(=O)Cc1nc(-c2cccc(OC)c2)oc1C (stereo unspecified) | i | i | i | i | i | i
N#C/C(=C(/O)CSc1nnc(Cc2cccs2)n1C1CCCCC1)c1nc2ccccc2[nH]1 | i | i | nt | nt | 61 | i
SMILES | CYP2C9 inh | CYP2C9 act | sEH inhibitor | sEH act | CYP2C19 inh | CYP2C19 act
CCOc1ccccc1NC(=O)C1CCCN(S(=O)(=O)c2ccc(OC)c(C)c2)C1 (stereo unspecified) | i | i | i | i | 93 | i
Cc1ccc(-n2c(SCC(=O)NC3CCCCC3)nc3c(c2=O)SCC3)cc1 | i | i | nt | nt | i | i
c1ccc(CSc2nnnn2-c2cccc3ccccc23)nc1 | i | 2.3 | i | i | i | i
COc1ccc(CCNC(=O)CN(c2ccccc2OC)S(C)(=O)=O)cc1OC | i | i | i | i | i | i
COc1ccc(C2C(C(=O)N3CCCC3)c3cc(OC)c(OC)cc3C(=O)N2C)cc1 (stereo unspecified) | i | i | i | i | i | i
Cc1cc(C)n2c(Nc3ccc4c(c3)OCCO4)c(-c3ccccc3)nc2n1 | 76 | i | i | i | i | i
CCN(CC)S(=O)(=O)c1cccc(-c2nnc(SCC(=O)c3ccc(Cl)s3)n2C)c1 | 88.7 | i | i | i | 70.9 | i
CCOC(=O)CSC1=C(C#N)C(c2ccco2)C(C(=O)Nc2cccc(C(F)(F)F)c2)=C(C)N1 (stereo unspecified) | 82 | i | i | i | 78 | i
COc1cc(/C=C2/S/C(=N/S(=O)(=O)c3ccccc3)NC2=O)c([N+](=O)[O-])cc1OC | 99.1 | i | i | i | i | i
O=C(CS(=O)c1cccc(Cl)c1)Nc1ccccc1Cl (stereo unspecified) | i | 2.6 | i | i | 60 | i
CCC(=O)Nc1cccc(NC(=O)CSc2nnc(-c3ccc(NS(C)(=O)=O)cc3)n2CC)c1 | 54.2 | i | i | i | i | i
O=C1CCN(C(=O)c2ccccc2)C2CCCCC12 (stereo unspecified) | i | i | nt | nt | i | i
Cc1nn(-c2ccccc2)c(C)c1/C=N/NC(=O)CSc1nc2ccccc2c(=O)n1-c1ccc(Br)cc1 | 51 | i | i | i | i | i
CCN(CC)S(=O)(=O)c1ccc(Nc2nc3ccccc3n3nnnc23)cc1 | 63 | i | nt | nt | i | i
Cc1ccccc1N1CCN(CCN2C(=O)CC(=C3c4ccccc4-c4ccccc43)C2=O)CC1 | nt | nt | i | i | nt | nt
CN(c1ccc(C(=O)NC2CC2)cc1)S(=O)(=O)c1ccccc1 | 70 | i | i | i | i | i
COC(=O)Nc1ccc(S(=O)(=O)N2CCCC(C(=O)Nc3cccnc3)C2)cc1 (stereo unspecified) | i | i | i | i | i | i
O=C(Cn1cnc2ccccc2c1=O)Nc1cccc(-c2nnc3n2CCCCC3)c1 | i | i | i | i | 57 | i
O=S(=O)(c1ccc(Cl)cc1)N1c2ccccc2Oc2nc3ccccc3nc21 | nt | nt | i | i | nt | nt
Cc1ccc(-c2[nH]c(=O)n3ccncc23)s1 | nt | nt | i | i | nt | nt
Cc1noc(NS(=O)(=O)c2ccc(NC(=O)COc3ccc(Cl)cc3Cl)cc2)c1C | 71 | i | i | i | i | i
CC(=O)C(=Nc1ccc(Cl)cc1Cl)NNc1cccc(Cl)c1 | 100 | i | i | i | 99 | i
CCSc1ccccc1C(=O)NCc1ccco1 | i | i | i | i | i | i
O=C(Oc1ccccc1Cl)c1ccccc1P(=O)(O)O | i | i | i | i | i | i
Cc1ccc(S(=O)(=O)N2CCCC2C(=O)Nc2nccs2)cc1 (stereo unspecified) | 60.9 | i | i | i | 60.5 | i
C=CCn1c(SCC(=O)N2CCN(c3ccc(F)cc3)CC2)nnc1-c1ccco1 | i | i | nt | nt | i | i
COc1ccc2sc(NC(=O)CC(C)C)nc2c1 | 66 | i | i | i | 58 | i
CCCC(=O)c1cc(-c2nc3ccccc3n2C)n(C)c1 | i | i | i | i | i | i

Compound activity (PubChem)
